Measured values taken from PubChem BioAssay (Tox21).
Where “and” joins values, the source holds several entries; their conditions need not be identical. Equal values may be shown once. Inconclusive results are not listed. Where a structure was tested more than once in an assay, its records may differ in their call. Calls of active or inactive are those of the source. Unless noted, the call rests on the fitted dose curve; in most records, active means well fitted curve in the direction sought with a large enough effect in the repeat runs; inconclusive means weak or mixed curves; inactive means no such curve, though single readings can be large; an effect the other way counts as inactive or inconclusive.

Key:
[1] = qHTS assay to identify small molecule agonists of the constitutive androstane receptor (CAR) signaling pathway - cell viability counter screen (AID 1224836); further: nearly all actives have a fitted effect of over 45% in size; further: potency means the concentration at half of the fitted maximal effect
Procedure, shortened: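 Cells were seeded and incubated 4 hrs. Compounds were added across 15 concentrations together with PK11195 at 0.75 uM final. Plates were incubated 23 hrs at 37 C. CellTiter-Fluor was added and fluorescence measured.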

[2] = qHTS assay to identify small molecule antagonists of the constitutive androstane receptor (CAR) signaling pathway - cell viability counter screen (AID 1224837); further: nearly all actives have a fitted effect of over 45% in size; further: potency means the concentration at half of the fitted maximal effect
Procedure, shortened: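 HepG2 cells stably expressing hCAR and a CYP2B6-2.2kb reporter were plated and pre-incubated 4 hr at 37 C/5% CO2, then given compounds at 15 concentrations plus 50 nM CITCO (final). After 23 hr, viability was read by CellTiter-Fluor fluorescence.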

[3] = target: Nuclear receptor subfamily 1 group I member 3 (Homo sapiens) (UniProt Q14994); assay: qHTS assay to identify small molecule antagonists of the constitutive androstane receptor (CAR) signaling pathway (AID 1224838); further: nearly all actives have a fitted effect of over 40% in size; further: potency means the concentration at half of the fitted maximal effect
Procedure, shortened: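 HepG2 cells stably co-transfected with hCAR and a CYP2B6-2.2kb luciferase reporter were seeded 4 h before compound addition at 15 concentrations. Cells were stimulated with 50 nM CITCO (final) for 24 h at 37 C; luciferase luminescence was then read.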

[4] = target: Nuclear receptor subfamily 1 group I member 3 (Homo sapiens) (UniProt Q14994); assay: qHTS assay to identify small molecule agonists of the constitutive androstane receptor (CAR) signaling pathway (AID 1224839);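 further: HepG2 cells stably carrying human CAR and a CYP2B6 luciferase reporter; nearly all actives have a fitted effect of over 15% in size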
Procedure, shortened: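 Cells were plated and incubated 4 hrs, then dosed with compounds at 15 concentrations. PK11195 was added to 0.75 uM final. After 24 hrs at 37 C, luciferase luminescence was measured.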

[5] = qHTS assay to identify small molecule antagonists of the estrogen related receptor signaling pathway with the pleiotropic PPARgamma coactivator (PGC) from Tox21 10K library - cell viability counter screen (AID 1224840; active means well fitted cell-killing curve with a large enough effect in the repeat runs, not every such curve was filed as active; further: nearly all actives have a fitted effect of over 40% in size; further: potency means the concentration at half of the fitted maximal effect)
Procedure, shortened: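 PGC/ERR cells were seeded at 2,000 cells/well and left 6 hours at 37 C/5% CO2 before pin-tool addition of compounds in DMSO. After 17.5 hours at 37 C, CellTiter-Fluor was added and fluorescence read 30 minutes later.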

[6] = target: Thyrotropin receptor (Homo sapiens) (UniProt P16473); assay: qHTS assay to identify small molecule agonists of the thyroid stimulating hormone receptor (TSHR) signaling pathway (AID 1224843; calls by dose curve; further: nearly all actives have a fitted effect of over 45% in size)
Procedure, shortened: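 TSHR-expressing HEK293 cells (800 per well) were exposed to compounds for 30 min at room temperature. cAMP was then detected by HTRF competition with cAMP-d2 and anti-cAMP cryptate, read after 1 h at room temperature. Fifteen concentrations, triplicate.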

[7] = qHTS RealTime-Glo MT Cell Viability Assay in HepG2 cells - 24 hour (AID 1224867); further: nearly all actives have a fitted effect of over 50% in size; further: potency means the concentration at half of the fitted maximal effect
Procedure, shortened: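 HepG2 suspension premixed with RealTime-Glo reagents is plated at 600 cells per well and left 5 h at 37 C/5% CO2. Compounds in DMSO then go in, and bioluminescence reflecting viable cell number is recorded over 40 h.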

[8] = qHTS RealTime-Glo MT Cell Viability Assay in HepG2 cells - 40 hour (AID 1224870); further: nearly all actives have a fitted effect of over 50% in size; further: potency means the concentration at half of the fitted maximal effect
Procedure, shortened: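 HepG2 cells mixed with RealTime-Glo MT reagents (NanoLuc plus cell-permeant prosubstrate) were seeded at 600 cells/well, incubated 5 h at 37 C/5% CO2, then pinned with compounds in DMSO; nonlytic luminescence tracked viability during 40 h treatment.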

[9] = qHTS assay to identify small molecule agonists of the estrogen related receptor signaling pathway with the pleiotropic PPARgamma coactivator (PGC) from Tox21 10K library (AID 1224842); further: nearly all actives have a fitted effect of over 15% in size; further: potency means the concentration at half of the fitted maximal effect
Procedure, shortened: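 PGC/ERR reporter cells (NTP line) were seeded 2,000 per well, rested 6 h at 37 C/5% CO2, then pin-dosed with compounds in DMSO for 18 h at 37 C; luciferase read by One-Glo luminescence after 30 min at room temperature.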

[10] = qHTS assay to identify small molecule agonists of the hypoxia (HIF-1) signaling pathway - cell viability counter screen (AID 1224844; calls by dose curve; further: nearly all actives have a fitted effect of over 50% in size; further: potency means the concentration at half of the fitted maximal effect)
Procedure, shortened: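 HRE-bla ME-180 cells in medium with 0.5% dialyzed FBS were preincubated 5 hrs at 37C, exposed to compounds for 17 hrs, then viability was read as CellTiter-Glo luminescence after 30 min at room temperature, in the reporter wells.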

[11] = qHTS assay to identify small molecule agonists of the hypoxia (HIF-1) signaling pathway (AID 1224846; active means well fitted activation curve with a large enough effect in the signal ratio in the repeat runs, not every such curve was filed as active; the % refers to the signal ratio; further: potency means the concentration at half of the fitted maximal effect)
Procedure, shortened: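 HRE-bla ME-180 cells (beta-lactamase reporter under hypoxia response element) were plated at 2,000 cells/well in medium with 0.5% dialyzed FBS, rested 5 hrs, then given compounds in DMSO for 17 hrs at 37C, 5% CO2. Reporter induction was read with CCF4-AM FRET substrate.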

[12] = qHTS assay to identify small molecule antagonists of the estrogen related receptor (ERR) signaling pathway from Tox21 library (AID 1224848); further: nearly all actives have a fitted effect of over 50% in size; further: potency means the concentration at half of the fitted maximal effect
Procedure, shortened: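 Cells: ERR line, 2,000/well; 6 h preincubation 37 C/5% CO2. Cpd in DMSO via pin tool; 18 h, 37 C. ONE-Glo, 30 min RT, luminescence.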

[13] = qHTS assay to identify small molecule agonists of the estrogen related receptor (ERR) signaling pathway from Tox21 library (AID 1224849; calls by dose curve; further: nearly all actives have a fitted effect of over 15% in size); conditions: ERR reporter cell line, ONE-Glo luciferase, 18 h
Procedure, shortened: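 ERR reporter cell line (NTP) seeded, rested 6 h at 37 C/5% CO2, then pinned with Tox21 compounds in DMSO. After 18 h at 37 C, ONE-Glo luciferase luminescence was read following 30 min at room temperature.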

[14] = A CellTox Green Cytotoxicity Assay to monitor cytotoxicity in HEK293 cells - 0 hour (AID 1224869); further: nearly all actives have a fitted effect of over 50% in size; further: potency means the concentration at half of the fitted maximal effect
Procedure, shortened: (§1)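 HEK293 cells premixed with CellTox Green dye were seeded at 600 cells/well and left 5 h at 37 C/5% CO2 before pin transfer of 23 nL compound in DMSO. Fluorescence from dye bound to dead-cell DNA was read during 40 h treatment.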

[15] = A CellTox Green Cytotoxicity Assay to monitor cytotoxicity in HEK293 cells - 40 hour (AID 1224871); further: nearly all actives have a fitted effect of over 45% in size; further: potency means the concentration at half of the fitted maximal effect
Procedure, shortened: as §1

[16] = target: Luciferin 4-monooxygenase (Photinus pyralis) (UniProt P08659); assay: qHTS assay to identify small molecule inhibitors of firefly luciferase (AID 1224835); further: nearly all actives have a fitted effect of over 25% in size; further: potency means the concentration at half of the fitted maximal effect
Procedure, shortened: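 Quantitative HTS format; KM concentrations of both substrates. Purified P. pyralis FLuc activity quantified from luminescence images.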

[17] = qHTS assay to identify small molecule agonists of H2AX (AID 1224845; active means well fitted activation curve with a large enough effect in the signal ratio in the repeat runs, not every such curve was filed as active; the % refers to the signal ratio; further: potency means the concentration at half of the fitted maximal effect)
Procedure, shortened: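 Wild-type CHO-K1 cells plated overnight, then exposed 3 hr at 37C to compounds at 15 concentrations (0.76% DMSO). Lysed, then HTRF anti-pH2AX(S139)-cryptate/anti-H2AX-d2 detection after 24 hr at room temperature; emissions 665 and 620 nm.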

[18] = qHTS RealTime-Glo MT Cell Viability Assay in HEK293 cells - 32 hour (AID 1224868); further: nearly all actives have a fitted effect of over 50% in size; further: potency means the concentration at half of the fitted maximal effect; on activity change, negative = cytotoxic: top concentration of the series differs between compounds
Procedure, shortened: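 Reads taken at 0, 8, 16, 24, 32 and 40 h from the same wells. HEK293 cells (600/well) carried RealTime-Glo reagents from seeding, with compound added after a 5 h settle at 37 C.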

[19] = qHTS assay to identify small molecule agonists of H2AX - cell viability counter screen (AID 1224847; calls by dose curve; further: top concentration of the series differs between compounds; nearly all actives have a fitted effect of over 30% in size)
Procedure, shortened: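 Cytotoxicity counter screen in wild-type CHO-K1 cells: a 3 hr compound treatment at 37C across 15 concentrations, followed by CellTiter-Glo luminescence to gauge viable cells.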

[20] = qHTS assay to identify small molecule antagonists of the estrogen related receptor signaling pathway with the pleiotropic PPARgamma coactivator (PGC) from Tox21 10K library (AID 1224841; call rule not given here; further: potency means the concentration at half of the fitted maximal effect)
Procedure, shortened: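 PGC/ERR reporter cells were seeded at 2,000 cells/well and held 6 hours at 37 C/5% CO2 before pin-tool addition of compounds in DMSO. After 18 hours at 37 C, One-Glo was added and luminescence read after 30 minutes at room temperature.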
On the % scale 0 is the no-effect control and ±100 the full control effect.

Sequence of Thyrotropin receptor (Homo sapiens) (P16473 whole entry, looked up): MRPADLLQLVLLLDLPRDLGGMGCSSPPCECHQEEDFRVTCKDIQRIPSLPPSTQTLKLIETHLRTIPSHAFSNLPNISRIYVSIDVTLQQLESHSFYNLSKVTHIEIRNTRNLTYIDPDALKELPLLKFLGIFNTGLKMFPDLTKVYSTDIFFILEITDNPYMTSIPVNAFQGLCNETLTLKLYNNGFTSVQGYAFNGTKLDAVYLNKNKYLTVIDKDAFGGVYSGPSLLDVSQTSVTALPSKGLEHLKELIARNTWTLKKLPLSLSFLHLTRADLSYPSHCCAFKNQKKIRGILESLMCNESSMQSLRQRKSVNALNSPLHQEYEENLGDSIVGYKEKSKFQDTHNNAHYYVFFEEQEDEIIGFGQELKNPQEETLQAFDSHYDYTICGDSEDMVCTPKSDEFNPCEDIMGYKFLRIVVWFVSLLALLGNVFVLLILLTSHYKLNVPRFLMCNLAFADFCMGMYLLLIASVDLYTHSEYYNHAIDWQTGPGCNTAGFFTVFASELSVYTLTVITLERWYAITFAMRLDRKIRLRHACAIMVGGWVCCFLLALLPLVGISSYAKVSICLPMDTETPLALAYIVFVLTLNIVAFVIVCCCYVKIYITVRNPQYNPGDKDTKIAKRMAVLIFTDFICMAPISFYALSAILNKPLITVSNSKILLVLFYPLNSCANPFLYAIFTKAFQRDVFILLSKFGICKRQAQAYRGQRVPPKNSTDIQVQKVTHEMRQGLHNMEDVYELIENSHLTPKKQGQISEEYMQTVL
Sequence of Luciferin 4-monooxygenase (Photinus pyralis) (P08659 whole entry, looked up): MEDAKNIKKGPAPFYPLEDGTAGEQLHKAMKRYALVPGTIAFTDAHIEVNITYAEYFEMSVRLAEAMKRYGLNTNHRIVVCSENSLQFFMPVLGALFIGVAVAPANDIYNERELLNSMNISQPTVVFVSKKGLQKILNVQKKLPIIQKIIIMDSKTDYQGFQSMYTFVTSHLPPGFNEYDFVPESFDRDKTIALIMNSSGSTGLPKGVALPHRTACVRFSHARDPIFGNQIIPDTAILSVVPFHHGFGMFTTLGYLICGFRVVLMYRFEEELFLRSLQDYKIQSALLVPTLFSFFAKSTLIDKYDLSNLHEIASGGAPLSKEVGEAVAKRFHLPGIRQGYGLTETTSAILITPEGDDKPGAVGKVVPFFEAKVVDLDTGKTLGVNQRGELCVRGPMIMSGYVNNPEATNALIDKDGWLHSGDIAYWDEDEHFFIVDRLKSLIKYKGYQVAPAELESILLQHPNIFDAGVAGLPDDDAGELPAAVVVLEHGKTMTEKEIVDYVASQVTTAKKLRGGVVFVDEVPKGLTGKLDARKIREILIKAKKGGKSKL
Sequence of Nuclear receptor subfamily 1 group I member 3 (Homo sapiens) (Q14994 whole entry, looked up): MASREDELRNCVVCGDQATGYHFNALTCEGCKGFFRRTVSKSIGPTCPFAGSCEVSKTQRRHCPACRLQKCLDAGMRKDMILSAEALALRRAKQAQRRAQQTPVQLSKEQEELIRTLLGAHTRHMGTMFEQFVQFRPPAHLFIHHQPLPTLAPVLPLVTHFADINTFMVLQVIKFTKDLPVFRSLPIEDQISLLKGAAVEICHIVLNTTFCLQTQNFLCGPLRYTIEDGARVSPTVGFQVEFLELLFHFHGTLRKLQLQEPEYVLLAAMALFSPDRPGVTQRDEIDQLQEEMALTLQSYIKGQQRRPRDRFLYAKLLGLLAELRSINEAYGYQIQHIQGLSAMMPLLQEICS

O=c1c(O)c(-c2ccc(O)cc2O)oc2cc(O)cc(O)c12
inactive: Potency [1] | Potency [2] | Potency [3] | Potency [4] | Potency [5] | Potency [6] | Potency [7] | Potency [8]

[Cl][Pt-2]([Cl])([Cl])[Cl]
inactive: Potency [1] | Potency [2] | Potency [3] | Potency [5] | Potency [9] | Potency [10] | Potency [11] | Potency [12] | activity change, positive = activation ([13]; at 92.4 µM (top of the series)) -8.8% | Potency [7] | Potency [14] | Potency [8] | Potency [15]

COCCOc1cc2cc(C(=O)NC3CCN(C(C)C)CC3)n(CC(=O)Nc3ccc(Cl)cn3)c2cn1
inactive: Potency [16] | Potency [2] | Potency [5] | Potency [6] | Potency [10] | Potency [17] | Potency [11] | Potency [7] | Potency [18] | Potency [14] | Potency [8]

O=C(O)CN(CCN(CC(=O)O)CC(=O)O)CC(=O)O
active: Potency [3] 1.94 µM | Potency [17] 4.52 µM | Potency [14] 1.96 µM
inactive: activation [4] -0.673% [at 3.27 µM] | viability change, negative = cytotoxic [5] 1.11% [at 3.27 µM] | activation [6] -1.34% [at 3.27 µM] | activity change, negative = cytotoxicity [10] -5.67% [at 2.72 µM] | activity change, negative = cytotoxicity [19] -5.08% [at 5.43 µM] | activity change, negative = cytotoxicity [7] 3.3% [at 2.72 µM] | activity change, negative = cytotoxic [18] 9.19% [at 2.72 µM] | activity change, negative = cytotoxic [8] 12.4% [at 2.72 µM]

CCCC(=O)OC(C)(C)Cc1ccccc1
inactive: Potency [1] | Potency [2] | Potency [3] | Potency [4] | Potency [5] | Potency [10] | Potency [17] | Potency [11] | Potency [19] | Potency [7] | Potency [18] | Potency [14] | Potency [8]
active: Potency [15] 24.5 µM

COc1cccc2c1C(=O)c1c(O)c3c(c(O)c1C2=O)C[C@@](O)(C(C)=O)C[C@@H]3O[C@H]1C[C@H](N)[C@H](O)[C@H](C)O1
43.9 µM (active) and inactive: Potency [15]
inactive: Potency [20] | Potency [19] | Potency [12] | activity change, positive = activation ([13]; at 42.5 µM (top of the series)) -0.62% | activity change, positive = activation ([13]; at 92.4 µM (top of the series)) -74.3%
active: Potency [1] 19.4 µM and 1.19 µM | Potency [2] 2.75 µM and 211 nM | Potency [5] 27.5 µM | Potency [9] 0.154 µM | Potency [17] 0.0391 µM | Potency [7] 24.7 µM | Potency [14] 43.9 µM | Potency [8] 19.6 µM
553 nM (active) and inactive: Potency [10]

CCCCCCCCCCCCOCCOCCOCCOCCOCCOCCOCCOCCOCCO
inactive: Potency [16] | Potency [3] | Potency [4] | Potency [9] | Potency [17] | activity change, positive = activation ([13]; at 42.5 µM (top of the series)) -54.8% | Potency [8]
active: Potency [20] 5.31 µM | Potency [12] 2.98 µM | Potency [18] 5.35 µM

COc1cc2nc(N3CCN(C(=O)c4ccco4)CC3)nc(N)c2cc1OC
inactive: viability change, negative = cytotoxic [1] -2.7% [at 19 µM] | activity change, negative = cytotoxicity [2] -2.45% [at 19 µM] | activity, negative = inhibition [3] 3.26% [at 19 µM] | activation [4] 0.371% [at 19 µM] | activation [6] -0.792% [at 19 µM] | activity change, negative = cytotoxicity [7] -23% [at 15.8 µM] | activity change, negative = cytotoxic [18] -17.7% [at 15.8 µM] | cytotoxicity increase [15] 63.2% [at 15.8 µM]

O=S(=O)(O)c1ccccc1/C=C/c1ccc(-c2ccc(/C=C/c3ccccc3S(=O)(=O)O)cc2)cc1
active: Potency [16] 57.2 µM | Potency [11] 39.4 µM
inactive: Potency [3] | Potency [4] | Potency [5] | Potency [20] | Potency [9] | Potency [6] | Potency [10] | Potency [19] | Potency [12] | activity change, positive = activation ([13]; at 92.4 µM (top of the series)) 4.34% | Potency [7] | Potency [18] | Potency [14] | Potency [8] | Potency [15]
